High-throughput results: PubChem, several laboratories
Hits are enriched below; roughly 2.8% of the tested compounds scored in any of these assays.
Peg3 prom inh – Peg3 promoter activity inhibition; HeLa PEG-Prom luciferase reporter, luminescence, overnight; inhibition, % at 20 µM; actives 1.7% (n = 360,000); AID 588405;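 active = inhibition of at least 50% at 20 µM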
HIF-2a block – HIF-2a inhibition; actives 0.72% (n = 360,000); inhibition, % at 18.8 µM; 786-0 RCC cells HIF-2a reporter, luciferase luminescence, overnight;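 active = inhibition of the luminescence signal of 40% or more relative to plate controls, in a single-dose primary screen at 18.75 µM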
KKLEB tox – reduces viability of KKLEB cystic fibrosis airway cells; KKLEB CF airway cells viability, ATPlite luminescence, overnight; hits give low values; cells stimulated with P. aeruginosa culture filtrate; actives 0.36% (n = 360,000); activity change (cytotoxicity), % at 5 µM; AID 602141;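 active = corrected activity change at or below -50% at 5 µM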
CF NFkB block – blocks PAF-induced NF-kB reporter in cystic fibrosis cells. KKLEB NF-kB-GFP reporter, GFP fluorescence overnight. inhibition, % at 5 µM. actives 0.86% (n = 360,000). AID 588850;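 active = at least 50% inhibition at 5 µM, scaled per plate between neutral and stimulator controls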;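 also: PAF is a Pseudomonas aeruginosa culture filtrate used as stimulus; plate controls were PAF-stimulated DMSO wells for no effect and unstimulated DMSO wells for full effect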
MITF TRPM1 inh – inhibitors of MITF-driven TRPM1 promoter in melanoma cells; actives 0.83% (n = 330,000); SK-MEL-5 TRPM1 promoter luciferase, 24 h; inhibition, % at 12.5 µM;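 active = mean inhibition across replicates of 60% or more, whatever share of single replicates reaches that level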
Shn3 3UTR inh – inhibitors of Schnurri-3 3'UTR reporter in osteoblasts. Clone20 osteoblast Shn3 3'UTR firefly luciferase, 24 h. inhibition, % at 12.5 µM. actives 0.52% (n = 360,000);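 active = mean inhibition of at least 75% with every replicate also reaching 75%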;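 also: 0% = median of neutral control wells and 100% = pilot-screen positive control compound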
The depositor's hits bear a star; . = no result shown; ! = repeats disagree.

SMILES	Peg3 prom inh	HIF-2a block	KKLEB tox	CF NFkB block	MITF TRPM1 inh	Shn3 3UTR inh
CCN1CCN(CCNC(=O)c2ccc3c(c2)N(Cc2ccc(F)cc2)C(=O)/C(=C/c2ccccc2)S3)CC1	103*	29	-26	37	92*	77
COc1ccc(-c2csc(NC(=O)CCN3C(=O)C4CC=CCC4C3=O)n2)cc1OC (stereo not drawn)	19	-2	-28	30	-5	17
CCN(CC)c1ccc2cc(-c3nc4ccccc4n3C)c(=O)oc2c1	-169	-261	-21	27	-8	13
O=C(Nc1ccccc1)c1cc(C2CCCN(C(=O)C3CC3)C2)on1 (stereo not drawn)	23	25	0	-1	.	17
Clc1ccc2oc3c(Cl)ncnc3c2c1	84*	18	-15	20	77*	-14
CCCSc1nc2c(c(=O)[nH]c(=O)n2C)n1Cc1ccc(C)cc1	55*	12	-5	-14	1	17
Cc1cccc(OC(=O)Nc2ccc(C(=O)O)c(O)c2)c1	2	13	-5	12	.	-6
N#C/C(=N\Nc1cccc(C(F)(F)F)c1)C(=O)c1csc(-c2cccnc2)n1	26	-29	-40	53*	4	6
COc1cccc(CNc2nc(NCC3CC3)nc3ccsc23)c1	16	15	-27	-14	.	86*
N=c1c2c(n(Cc3ccc(Br)cc3)c3c1CCC3)CCCC2	22	15	-59*	45	65*	82
Cc1nc(N)c(C#N)c(-c2ccccc2)c1C	18	27	-11	39	3	3
C[C@]12C=CC(=O)C=C1CC[C@@H]1[C@@H]2[C@@H](O)C[C@@]2(C)[C@H]1CC[C@]2(O)C(=O)CO	7	24	26	73*	-17	5
Cc1nc(NC(=O)c2ccccc2)sc1-c1csc(Nc2ccc(C(=O)O)cc2)n1	-53	-136	-4	66*	-29	-25
Cc1[nH]nc(-c2cccnc2)c1N=NN(C)C	71*	29	-16	5	72*	-5
OC(c1cccc(Cl)c1)c1ncc(-c2cccc(C(F)(F)F)c2)[nH]1 (stereo not drawn)	26	-1	-9	12	.	7
Clc1ccc(Cc2noc(CN3CCN(c4ccccc4)CC3)n2)c(Cl)c1	54*	12	-2	-19	4	-12
N=c1c2c(ncn1CCN1CCOCC1)Oc1ccc3ccccc3c1C2c1ccccc1 (stereo not drawn)	47	30	-21	9	50	20
NC1=NC(=O)/C(=C/c2ccccc2OCC(=O)Nc2ccc(F)cc2)S1	13	2	-2	-12	0	0
Cc1ccc(/C=N/NC(=O)CSc2nc3ccccc3c(=O)n2-c2ccccc2C)s1	51*	11	7	-32	7	35
COc1cc2ccccc2cc1C(=O)Nc1ccc(N2CCN(C)CC2)cc1	-293	-185	-5	-6	-81	-43
O=C(N/N=C/c1ccccc1O)C1CC(=O)N(c2ccc(F)cc2)C1 (stereo not drawn)	52*	5	-1	0	17	75
O=C(COc1cc(O)c2c(=O)c3ccccc3oc2c1)OCc1ccccc1	9	8	-1	-6	-6	7
Cc1cccc(OCCN2C(=O)C(=O)c3cc(C)ccc32)c1	-76	-79	-14	54*	11	19
CC(=O)NCCNc1nc2cc(-c3cscc3C)sc2c(=O)n1C	-7	-14	-2	-4	.	-11
CCC(=O)OCC(=O)C1(OC(=O)CC)[C@H](C)C[C@H]2[C@H]3[C@H]([C@@H](O)C[C@@]21C)[C@@]1(C)C=CC(=O)C=C1C[C@H]3Cl (stereo partly drawn)	-9	28	32	69*	-14	36
SMILES	Peg3 prom inh	HIF-2a block	KKLEB tox	CF NFkB block	MITF TRPM1 inh	Shn3 3UTR inh
Cc1csc(NC(=O)CSc2nc3[nH]c(=O)cc(O)c3s2)n1	99*	30	-19	71*	87*	76
O=C(O)C1C2CCCCC2=C2CCCCC2C1C(=O)O (stereo not drawn)	53*	24	-14	19	-7	-4
COc1ccc(/C=C2/SC(=S)N(CCCC(=O)Nc3ccc(O)cc3)C2=O)cc1OC	26	42*	-13	9	5	-3
CCc1ccc(/C=C2/SC(=S)N(CCCC(=O)Nc3cccc(C(=O)O)c3)C2=O)cc1	-28	23	-18	24	.	-7
CCCCn1c(N)c(N(CCOC)C(=O)CSc2nnc(-c3ccc(F)cc3)n2N)c(=O)[nH]c1=O	8	-3	-2	5	3	1
Cn1cc(C(CC(=O)O)C(=O)O)c2ccccc21 (stereo not drawn)	12	21	-10	10	13	-9
COc1ccc(-c2cc(C(=O)N3CCN(S(=O)(=O)c4ccc(C)cc4)CC3)[nH]n2)cc1	-9	-30	-2	1	-6	6
COc1ccc(Br)cc1C1NC(=O)NC(C)=C1C(=O)N(C)C (stereo not drawn)	0	10	-53*	1	-2	-8
Cc1ccc(S(=O)(=O)Nc2ccc3c4c(cccc24)CC3)c(C)c1	29	11	-3	15	13	13
CC(CNC(=O)c1cc(COc2ccc3ncccc3c2)on1)c1ccccc1 (stereo not drawn)	48	24	-22	21	22	88*
O=C1N(c2ccccc2C(F)(F)F)O[C@@]1(c1ccccc1)C1CCCC1	70*	22	-2	29	4	-10
CC(C)OP(=O)(Nc1cccc2ccccc12)OC(C)C	-3	10	-14	-11	3	9
CN(C)CCCN1c2ccccc2Sc2ccc(Cl)cc21	75*!	-1	-16	-1	-16	-11
O=c1cccc2n1Cc1cc3ccccc3nc1-2	-242	-179	14	-43	-35	-44
COc1ccccc1-c1nnc(NC(=O)c2ccc3c(c2)OCO3)s1	30	-42	-56*	59*	-4	-6
C=CCc1cccc(/C=N/NC(=O)CCCNc2ccc(C)cc2)c1O	29	20	-6	0	4	24
CCCCOc1ccc(CSC(=N)N)cc1Cl	93*	-82	-1	-14	32	-63
COc1ccc(C(CCNCc2ccc(N(C)C)cc2)c2ccccc2)cc1 (stereo not drawn)	107*	20	2	6	33	53
COc1ccccc1C(=O)Nc1c[nH]c(=O)[nH]c1=O	64*	2	14	-20	0	22
